Screens: PubChem, The Scripps Research Institute Molecular Screening Center
M1 ag: human M1 muscarinic receptor agonism; P11229; CHO-K1 hM1, Fluo-8 calcium fluorescence, agonist mode; 0% DMSO, 100% acetylcholine EC100; activation, % at 3 µM; 360,000 compounds, 0.33% hits;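 active means activation above the run's mean compound activation plus 3 SD, cut at about 16% in these data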;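 further: peak over basal fluorescence ratio within a 140 s kinetic read after compound addition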
Target sequence (P11229 whole entry, looked up): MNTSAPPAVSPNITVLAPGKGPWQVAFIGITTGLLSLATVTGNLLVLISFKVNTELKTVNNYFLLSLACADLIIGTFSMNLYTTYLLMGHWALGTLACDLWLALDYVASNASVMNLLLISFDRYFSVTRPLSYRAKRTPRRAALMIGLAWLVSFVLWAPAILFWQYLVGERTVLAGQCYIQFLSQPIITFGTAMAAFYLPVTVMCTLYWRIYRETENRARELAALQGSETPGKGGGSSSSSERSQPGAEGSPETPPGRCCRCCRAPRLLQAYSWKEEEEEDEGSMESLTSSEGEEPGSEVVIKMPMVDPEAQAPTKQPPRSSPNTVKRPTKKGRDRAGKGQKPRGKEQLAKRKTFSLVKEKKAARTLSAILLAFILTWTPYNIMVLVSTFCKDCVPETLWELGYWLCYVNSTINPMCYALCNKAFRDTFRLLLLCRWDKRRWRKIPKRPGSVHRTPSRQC
CHO-K1 Ca ag: counter-screen for M1 agonists: effect in parental CHO-K1 cells; Fluo-8 calcium fluorescence; scaled to maximal ATP response, vehicle zero; 360,000 compounds, 0.48% hits; activation, % at 3 µM; in the data active means activation above about 15%;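 further: untransfected CHO-K1 host cells lacking M1 receptor as counterscreen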
CHO-K1 Ca PAM: M1 PAM counterscreen hit in parental CHO-K1 cells | ATP EC20, Fluo-8 calcium fluorescence; 0% at ATP EC20, 100% at ATP max | activation, % at 3 µM | 360,000 compounds, 0.02% hits | AID 602247;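 active means activation above the run cutoff, the mean activation of all test compounds plus 3 SD, cut at about 40% in these data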;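 further: peak over basal fluorescence ratio in a 140 s read after ATP addition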
CHRM1 PAM: human CHRM1 positive allosteric modulation; P11229; CHO-K1 hM1, Fluo-8 calcium fluorescence, ACh EC20; 0% = ACh EC20, 100% = maximal ACh; activation, % at 3 µM; 360,000 compounds, 0.088% hits; AID 588819; in the data active means activation above about 19%, passing the limit was not always enough
CHO-K1 Ca antag: M1 antagonist counterscreen hit in parental CHO-K1 cells | ATP-induced calcium, Fluo-8 fluorescence | inhibition, % at 3 µM | 360,000 compounds, 0.6% hits;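 active means inhibition above a per-plate cutoff, the plate's mean sample inhibition plus 3 SD, cut at about 24% in these data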;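 further: 0% = DMSO plus EC80 ATP and 100% = DMSO alone without ATP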
M1 antag: antagonists of human M1 muscarinic receptor. inhibition, % at 3 µM. CHO-K1 hM1, Fluo-8 calcium fluorescence, ACh EC80 antagonist. P11229. 360,000 compounds, 1.3% hits;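 active means percent inhibition above its own plate's cutoff, namely the mean of that plate's compound wells plus 3 SD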;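 further: peak over basal fluorescence ratio during 140 s after agonist addition; 0% = ACh EC80 plus DMSO and 100% = DMSO alone without agonist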
An asterisk follows results filed as active. Shown are actives, neighbours in structure and some others; about 2.3% of the full set was active somewhere.

SMILES	M1 ag	CHO-K1 Ca ag	CHO-K1 Ca PAM	CHRM1 PAM	CHO-K1 Ca antag	M1 antag
CN1CCN(C(=O)C2CCN(c3ncc(C(F)(F)F)cc3Cl)CC2)CC1	-13.2	0.6	-8.6	-34.6	14.1	72.5*
CC(=O)N(c1ccc(C)cc1)C1C=CS(=O)(=O)C1 (stereo not given)	-3.3	0.4	-4.4	-0.3	23.8*	-5.9
O=C(NCCc1ccc(F)cc1)c1ccc(NS(=O)(=O)c2ccc3[nH]c(=O)[nH]c3c2)cc1	1.5	1.1	12.4	6.0	0.2	-6.6
O=[N+]([O-])c1cc(C(F)(F)F)cc([N+](=O)[O-])c1NCCNC(=S)Nc1ccc(Cl)c(Cl)c1	3.7	13.2	-15.9	-10.0	27.4*	29.9
COc1ccc(CCNC(=O)CN2C(=O)C(=O)N(C3CCCC3)C2=O)cc1OC	-1.6	1.7	-0.3	5.8	-8.5	-6.0
O=C(N=C1N=C2C=CC(Br)=CN2Cc2ccccc21)c1ccc([N+](=O)[O-])cc1[N+](=O)[O-]	-3.8	-0.2	9.7	3.8	-20.6	-16.7
CCCC(=O)N1CCN(c2ccc(NC(=O)c3cccs3)cc2Cl)CC1	-7.9	0.3	11.4	9.1	-0.5	-3.5
COc1ccccc1NS(=O)(=O)c1ccc(C)c(C(=O)NCCCN2CCCC2=O)c1	3.0	-0.5	-3.1	13.6	30.5*	-0.1
COc1cccc(C(=O)OC2CCN(C)CC2)c1	-10.2	-0.8	-13.9	-8.7	29.1*	10.2
CCCCN(C(=O)c1ccc(Cl)c([N+](=O)[O-])c1)c1c(N)n(CCC)c(=O)[nH]c1=O	-12.0	0.8	18.1	12.5	-15.8	-4.0
Cc1ccc(C(=O)N/C(=C\c2ccco2)C(=O)NCCN2CCCCC2)cc1C	-5.9	0.2	-9.0	5.6	-2.3	-3.2
CC(C)N1CCN(c2ccncc2S(=O)(=O)N2CCN(C)CC2)CC1	-8.4	0.3	13.1	-25.9	-5.7	46.8*
CCCS(=O)(=O)c1nc(S(=O)(=O)c2ccc(Cl)cc2)c(N2CCC(O)CC2)s1	-1.7	2.2	-4.2	5.7	-10.6	-18.6
Cc1ccc(CC(=O)Nc2ccncc2)cc1	1.9	5.7	-10.2	-12.7	36.1*	14.2
O=C(C1CC(=O)N(C2CCCC2)C1)N1CCN(c2ccccc2)CC1 (stereo not given)	-2.6	0.7	8.2	8.1	60.5*	-7.9
CSCC(=O)NS(=O)(=O)c1ccc(C)cc1	-2.4	-0.4	-16.6	-12.1	28.1*	20.5
CCOc1ccccc1N1CCN(C(=O)c2cc(-c3cc(OC)ccc3OC)nc3ccccc23)CC1	-1.4	5.4	6.7	-9.8	6.1	32.7*
CC1(O)c2ccccc2C(=O)N1Cc1ccccc1 (stereo not given)	-6.7	-0.6	-6.0	6.3	27.1*	1.4
CCOC(=O)C1(Cc2ccccc2)CCCN(Cc2cccc(C(C)=O)c2)C1 (stereo not given)	-4.9	15.6*	4.8	3.9	1.4	2.6
C#CCOCCOCCOCCNc1nc(N2CCN(C(=O)CCCCCCCCCCNC(=O)[C@H]([C@@H](C)CC)n3cc(CCCCCN)nn3)CC2)nc(N2CCN(C(=O)CCCCCCCCCCNC(=O)[C@H](CO)n3cc(CCCCCN)nn3)CC2)n1	19.1*	1.5	5.0	-21.0	-13.7	11.7
Cn1c(SCC(=O)N/N=C/c2ccc([N+](=O)[O-])s2)nnc1-c1ccc(Cl)cc1	-7.8	1.4	18.2	5.4	-11.5	-6.2
CCc1cccc(NC(=O)c2ccc(Cn3nc(C)cc3C)o2)c1	-9.0	-0.2	-12.1	8.4	23.9*	-12.4
CN(C)CCCN1c2ccccc2Sc2ccc3ccccc3c21	-6.3	6.0	5.6	-30.2	-2.5	82.1*
O=c1c2c(-c3ccccc3)csc2nc2c3ccccc3c(NCCN3CCOCC3)nn12	-7.4	1.9	15.8	-25.6	-12.5	91.8*
CN(c1ccccc1)S(=O)(=O)c1ccc(NC(=O)c2ccc(F)cc2)cc1	1.4	19.4*	4.4	-13.5	2.8	12.6
SMILES	M1 ag	CHO-K1 Ca ag	CHO-K1 Ca PAM	CHRM1 PAM	CHO-K1 Ca antag	M1 antag
CCC(C)NC(=O)CCS(=O)(=O)c1ccc(Br)s1 (stereo not given)	-2.9	0.1	3.2	3.3	-5.2	-0.1
CC(NC(=O)C1CCCN1C(=O)c1cccs1)c1ccc(Cl)cc1Cl (stereo not given)	-1.3	0.6	14.9	8.8	-7.4	-12.9
CCOC(=O)c1c(-c2ccccc2)csc1NC(=O)/C(C#N)=C/c1ccc(OC)c(OC)c1	-4.0	0.2	20.3	5.9	-4.8	-9.0
c1ccc(CCC2CCCCN2Cc2nc(-c3ccc4c(c3)OCO4)no2)nc1 (stereo not given)	-3.2	7.9	-13.8	-13.6	1.7	35.0*
COc1cccc(CN(C)Cc2nc(Cc3ccccc3Cl)no2)c1	-8.0	0.4	21.6	10.1	-5.6	-3.9
CCOC1=C2CN(S(=O)(=O)c3ccc(C)cc3)[C@H](c3ccccc3)C[C@@H]2N(S(=O)(=O)c2ccc(C)cc2)[C@H](c2ccccc2)C1	-6.3	0.1	9.1	6.1	5.4	4.1
CC(=O)Nc1ccc(Nc2ncnc3c2cnn3-c2ccc(C)cc2C)cc1	-3.0	-0.1	-6.2	11.1	25.8*	-6.7
O=C(NNC(=O)C1CCC1)c1ccccc1F	-0.2	1.1	-17.8	16.0	4.2	-15.0
COc1ccc(-c2nc3c4ccccc4ccn3c2Cc2ccsc2)cc1OC	-7.7	0.2	-11.0	-15.4	23.7*	17.6
CCC(NC(=O)c1cc(COc2cc(C)c(Cl)c(C)c2)on1)c1ccncc1 (stereo not given)	12.9	16.6*	1.9	5.0	2.9	12.0
O=C(c1ccc2oc(Cc3ccc(Cl)cc3)nc2c1)N1CC[C@H](O)C1	-2.8	0.4	20.3	3.6	-17.4	-10.9
O=C(COC(=O)Cc1ccc(F)cc1)NC1CCS(=O)(=O)C1 (stereo not given)	0.6	0.6	-6.9	5.4	-1.1	-8.3
CCN1CCN(C(=O)CCCn2c(C)c3cnn(-c4ccccc4)c(=O)c3c2C)CC1	-5.8	0.2	9.6	24.7*	6.3	-20.0
CCN(CC)CCCCNc1ncc2cc(-c3cc(OC)cc(OC)c3)c(NC(=O)NC(C)(C)C)nc2n1	-7.6	1.8	22.3	-19.2	-2.2	-4.7
CC(C)CNC(=O)C1(C)CCCN1C(=O)c1c(Cl)cccc1Cl (stereo not given)	-3.8	1.0	15.8	8.5	-0.8	-15.7
CC1CN(C)C(C)C/C1=N/Oc1ccccc1[N+](=O)[O-] (stereo not given)	-5.9	0.5	18.3	-16.1	-21.1	41.9*
C[N+]1(C)CCC(OC(=O)C(O)(c2ccccc2)C2CCCC2)C1 (stereo not given)	-8.6	0.6	11.3	-25.3	-9.5	97.3*
CCC[C@@H](CN1CCC[C@H]1CN1C(N)=NC[C@@H]1Cc1ccccc1)N1C[C@@H]([C@H](C)CC)N(CCc2ccc(Cl)c(Cl)c2)C1=N	-10.4	-0.3	-11.4	-30.4	1.7	36.3
O=C(CC1C(=O)NCCN1CC1CCCCC1)NCCc1ccc(F)cc1 (stereo not given)	-6.8	0.2	14.7	5.9	-7.1	1.0
